CSC inhib: cancer stem cell inhibition. cancer stem cell-like cells viability, luminescence. inhibition, % at 7.5 µM. 300,000 compounds, 1.1% hits. AID 2717; in the data active = inhibition above about 75%; tested in HMLE shEcad cells
Beta cell apopt: beta cell apoptosis inhibition | AID 435005 | protection from apoptosis, % (no concentration beside the values) | 300,000 compounds, 0.8% hits | INS-1E cytokine-induced death, ATP luminescence, 48 h; percent of positive-control rescue, neutral wells zero;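 active = Every replicate reaches about 75%, or at least half do and their mean reaches it too, limit read from the data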;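 note: 0% = cytokine-treated negative control wells and 100% = positive control rescue; higher means more ATP so stronger rescue from cytokine killing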
Mdm2-MdmX inh: human Mdm2/MdmX binding inhibition; AID 485346; inhibition, % at 8 µM; SaOS-2 split-luciferase Mdm2/MdmX complementation, luminescence; 330,000 compounds, 3% hits;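 active = inhibition of at least 50% at 8 µM in the primary screen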
NR3A LBD binder: NR3A (human) ligand-binding domain modulation | NR3A LBD differential scanning fluorimetry, Tm shift; 0% = protein alone, 100% = glycine-bound protein | Tm shift relative to glycine control, % at 25 µM | 340,000 compounds, 2.5% hits;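 active = melting temperature shift of at least 10% of the positive control shift, at one fixed dose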
SKKanGAS inh: blocks kanamycin growth of S. pyogenes SKKanGAS strain; BacTiter-Glo, 6 h; inhibition, % at 7.5 µM; 300,000 compounds, 1.3% hits;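 active = mean replicate score, as percent of positive control median, at least 50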;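 note: strain carries kanamycin resistance gene driven by streptokinase promoter and grows in 40 µg/ml kanamycin; loss of luminescence reflects streptokinase promoter inhibition or plain growth inhibition; 0% = median of DMSO wells and 100% = positive control at its reference dose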
MPTP inh: permeability transition pore inhibition; inhibition, % at 10 µM; 360,000 compounds, 1.4% hits; AID 602449; isolated mouse mitochondria, Ca2+ swelling absorbance, 30 min;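 active = inhibition of 50% or more, scaled per plate between neutral and stimulator controls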;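 note: 0% = DMSO wells given calcium and 100% = 1 mM EGTA wells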
* marks the source's active call; other numbers are inactive results. Most compounds without a hit are left out; they make up all but 6.9% or so of the library.

What do the screens show for `COC(=O)[C@]1(Cc2ccccc2)N[C@H](c2ccc(-c3ccc(F)cc3)cc2)[C@@H]2C(=O)N(C)C(=O)[C@@H]21`?
CSC inhib: 22; Beta cell apopt: 9; Mdm2-MdmX inh: 32; NR3A LBD binder: 1; SKKanGAS inh: 13; MPTP inh: 0

How did COc1cccc(C(=O)Nc2cccc(NC(=O)c3cccs3)c2)c1 do in these assays?
CSC inhib: -6; Beta cell apopt: 7; Mdm2-MdmX inh: 2; NR3A LBD binder: 17*; SKKanGAS inh: -4; MPTP inh: 2

Results for C[C@]12CC[C@@H]3c4ccc(OC(=O)c5ccccc5)cc4CC[C@H]3[C@@H]1CC[C@@H]2O ?
CSC inhib: 7; Beta cell apopt: 3; Mdm2-MdmX inh: 41; NR3A LBD binder: -8; SKKanGAS inh: 84*; MPTP inh: 2

Results for O=C(NCCCCc1ccccc1)Nc1ccc(F)cc1F ?
CSC inhib: -7; Beta cell apopt: -5; Mdm2-MdmX inh: -12; NR3A LBD binder: 2; SKKanGAS inh: 0; MPTP inh: 3

Results for Cc1cc(C(=O)N/N=C/c2c(C)nn(-c3ccccc3)c2C)c(C)o1 ?
CSC inhib: -2; Beta cell apopt: 0; Mdm2-MdmX inh: 3; NR3A LBD binder: 0; SKKanGAS inh: -8; MPTP inh: 1

What do the screens show for `Cn1c(CCCOc2ccc(Cl)cc2Cl)nnc1SCC(=O)Nc1ccc(F)c(Cl)c1`?
CSC inhib: -5; Beta cell apopt: 2; Mdm2-MdmX inh: 16; NR3A LBD binder: 24*; SKKanGAS inh: 27; MPTP inh: 5

Results for CCOC(=O)[C@]12CCC=C1N(Cc1ccc3c(c1)OCO3)C(=O)[C@H](CC(=O)NCc1cccc(C(F)(F)F)c1)C2 ?
MPTP inh: 0

Results for S=C1Nc2ccccc2Sc2ccc(Cl)cc21 ?
CSC inhib: -14; Beta cell apopt: -6; Mdm2-MdmX inh: 35; NR3A LBD binder: -10; SKKanGAS inh: 69*; MPTP inh: 1

Results for CCOc1ccc(S(=O)(=O)Nc2ccccc2C(=O)N/N=C/c2c(OC)ccc3ccccc23)cc1 ?
CSC inhib: 11; Beta cell apopt: -1; Mdm2-MdmX inh: 13; NR3A LBD binder: 22*; SKKanGAS inh: -3; MPTP inh: 13

Results for Cc1cccc2sc(NC(=O)C3c4ccccc4Oc4ccccc43)nc12 ?
CSC inhib: 126*; Beta cell apopt: 46; Mdm2-MdmX inh: 35; NR3A LBD binder: 3; SKKanGAS inh: 30; MPTP inh: 8

How did Oc1cccc(/C=N/Nc2cccc3cccnc23)c1 do in these assays?
Mdm2-MdmX inh: -438; NR3A LBD binder: 32*; SKKanGAS inh: 1; MPTP inh: 5

Results for CCC(c1nnnn1C(C)(C)C)N1CCN(c2cc(Cl)ccc2C)CC1 (stereo not drawn) ?
CSC inhib: 1; Beta cell apopt: -3; Mdm2-MdmX inh: 14; NR3A LBD binder: 4; SKKanGAS inh: 8; MPTP inh: 1

What do the screens show for `COc1ccc2c(Cl)c(C(=O)N/N=C/c3ccc4c(c3)OCO4)sc2c1`?
CSC inhib: 43; Beta cell apopt: 25; Mdm2-MdmX inh: 20; NR3A LBD binder: 19*; SKKanGAS inh: -1; MPTP inh: 4

What do the screens show for `COc1cc(OC)cc(-c2sc3ccc(OC)cc3c2-c2ccc(O)cc2)c1`?
CSC inhib: 136*; Beta cell apopt: 2; Mdm2-MdmX inh: 20; NR3A LBD binder: 7; MPTP inh: 0

What do the screens show for `COc1cccc(OC)c1C(=O)OCCCOC(=O)c1c(OC)cccc1OC`?
CSC inhib: -2; Beta cell apopt: -6; Mdm2-MdmX inh: 29; NR3A LBD binder: 5; SKKanGAS inh: 4; MPTP inh: 0

How did CCOC(=O)N1CCN(C(=O)c2ccc3c(=O)n(CCC4=CCCCC4)c(=S)[nH]c3c2)CC1 do in these assays?
CSC inhib: -15; Beta cell apopt: 3; Mdm2-MdmX inh: 12; NR3A LBD binder: -5; SKKanGAS inh: 67*; MPTP inh: 0

Results for CC1(C)N=C(N)N=C(N)N1c1ccc(OCC(=O)Nc2ccccc2)c(Cl)c1 ?
MPTP inh: 0

How did Cc1ccccc1-c1cc(C(=O)O)nn1CC1CC(c2cccc([N+](=O)[O-])c2)=NO1 (stereo not drawn) do in these assays?
CSC inhib: 8; Beta cell apopt: -3; Mdm2-MdmX inh: -4; NR3A LBD binder: 2; MPTP inh: 1

What do the screens show for `O=C(N/N=C/c1ccc(Br)s1)c1c[nH]c2ccccc12`?
CSC inhib: 41; Beta cell apopt: 9; Mdm2-MdmX inh: -22; NR3A LBD binder: 25*; SKKanGAS inh: 2; MPTP inh: 2

How did CCN(CC)CCCNC(=O)c1cc2c(-c3cccc(OC)c3)nn(C)c2s1 do in these assays?
CSC inhib: 31; Beta cell apopt: 2; Mdm2-MdmX inh: 23; NR3A LBD binder: 11*; SKKanGAS inh: 3; MPTP inh: -1

What do the screens show for `COc1ccccc1C(=O)N(CCN(C)C)c1nc2cc(C)cc(C)c2s1`?
CSC inhib: 5; Beta cell apopt: -3; Mdm2-MdmX inh: 32; NR3A LBD binder: -1; SKKanGAS inh: -19; MPTP inh: 0

What do the screens show for `CC(OC(=O)c1ccc(NC(=O)CC#N)cc1)C(=O)Nc1nc(-c2ccccc2)cs1` (stereo not drawn)?
CSC inhib: 4; Beta cell apopt: 5; Mdm2-MdmX inh: 3; NR3A LBD binder: 21*; SKKanGAS inh: 39; MPTP inh: 0

Results for Cc1ccc(-c2ccnc(-c3ccc(O)cc3)n2)cc1 ?
CSC inhib: -9; Beta cell apopt: -9; Mdm2-MdmX inh: -37; NR3A LBD binder: -11; SKKanGAS inh: 0; MPTP inh: 1

Results for O=C(NCCS(=O)(=O)N1CCN(c2ccc(F)cc2)CC1)c1ccco1 ?
CSC inhib: 11; Mdm2-MdmX inh: 21; NR3A LBD binder: 22*; SKKanGAS inh: 0; MPTP inh: 0

What do the screens show for `CN1CCN(NC(=O)COc2cccc(C(F)(F)F)c2)CC1`?
CSC inhib: -22; Beta cell apopt: -4; Mdm2-MdmX inh: -43; NR3A LBD binder: 13*; SKKanGAS inh: -2; MPTP inh: 0

What do the screens show for `Cn1c2ccccc2c2nnc(N/N=C/c3ccc(O)cc3)nc21`?
CSC inhib: -4; Beta cell apopt: -5; Mdm2-MdmX inh: -3; NR3A LBD binder: -9; SKKanGAS inh: -4; MPTP inh: 3

What do the screens show for `c1ccc(-c2csc3ncnc(-n4cnc5ccccc54)c23)cc1`?
CSC inhib: 4; Mdm2-MdmX inh: -4; NR3A LBD binder: -1; SKKanGAS inh: -12; MPTP inh: 0

What do the screens show for `O=C(O)CN1C(=O)/C(=C\c2cc(Br)ccc2OCc2ccc(Cl)cc2Cl)SC1=S`?
CSC inhib: 108*; Beta cell apopt: -4; Mdm2-MdmX inh: 2; NR3A LBD binder: 29*; SKKanGAS inh: 105*; MPTP inh: 4

How did CCc1ccc(N=C2NC(=O)/C(=C/c3ccc(OCC(=O)O)c(OC)c3)S2)cc1 do in these assays?
Mdm2-MdmX inh: -21; NR3A LBD binder: -4; SKKanGAS inh: 15; MPTP inh: 0

Screening results from PubChem.
